Screening results (PubChem BioAssay)
Shown are actives, neighbours in structure and some others; about 8.8% of the full set was active somewhere.
HTT cytoprotect = qHTS Multiplex Assay to Identify Dual Action Probes in a Cell Model of Huntington: Cytoprotection (ATP); PC12 HTT-Q103 induced, cytoprotection, ATP luminescence, 40 h; Potency, µM (top dose mostly 56.4 µM), inactives show cytoprotection (ATP increase), most hits filed as activators; hit rate 0.14% among 230,000; AID 1471, 2008; active means well fitted curve in the direction sought with a large enough effect; inconclusive means small, poorly fitted or top-dose-only effect, or another doubt; inactive means no such curve, though single readings can be large; an effect the other way counts as inactive or inconclusive; further: % of control where 0% means no effect; nearly all actives have a fitted effect of over 45% in size
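PC12 cells stably carrying ecdysone-inducible Htt exon 1 (Q103)–GFP were induced with 100 nM tebufenozide (final) alongside library compounds in a dose series. Cytoprotection was scored as retained ATP by ATPlite luminescence.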
LMNA splice mod = qHTS Assay for Modulators of Lamin A Splicing; HeLa LMNA splicing GFP/RFP minigene ratio, 48 h; Potency, µM (highest dose often 46.1 µM), inactives show top-dose ratio change, negative = inhibition, most hits filed as inhibitors; hit rate 0.01% among 200,000; AID 1487, 2009; active means well fitted inhibition curve with a large enough effect in the signal ratio, with a control signal flat, not every such curve was filed as active; inconclusive means small, poorly fitted or top-dose-only effect, or effect the other way, or a change in a side signal; the % refers to the signal ratio; further: on the % scale 0 is the no-effect control and ±100 the full control effect
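Read-out is the ratio of GFP to DsRed2 object intensity, acquired by 488 nm laser-scanning cytometry on HeLa lamin A-EGFP minigene reporter cells. Compound incubation 48 hrs at 37 °C in Opti-MEM with 2% FBS; DMSO 0.5% final.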
HttQ103 aggreg = qHTS Multiplex Assay to Identify Dual Action Probes in a Cell Model of Huntington: Aggregate Formation (GFP). PC12 HttQ103-GFP aggregates, Acumen cytometry, 40 h. Potency, µM (top dose mostly 46.1 µM), for the others: at the top dose activity change, negative = inhibition, most hits filed as inhibitors. hit rate 1.1% among 220,000. AID 1688, 2009; active means well fitted curve in the direction sought with a large enough effect; inconclusive means small, poorly fitted or top-dose-only effect, or another doubt; inactive means no such curve, though single readings can be large; an effect the other way counts as inactive or inconclusive; further: on the % scale 0 is the no-effect control and ±100 the full control effect; nearly all actives have a fitted effect of over 60% in size
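Inducible Q103 Huntingtin exon 1–GFP PC12 line, 1500 cells/well in phenol red free DMEM with 5% equine and 5% calf serum. Tebufenozide 100 nM induced expression; compounds titrated; aggregates quantified by cytometry.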
HPGD block = qHTS Assay for Inhibitors of HPGD (15-Hydroxyprostaglandin Dehydrogenase); Potency, µM, for the others: at the top dose activity change, negative = inhibition, usual class: inhibitors; 15-hydroxyprostaglandin dehydrogenase [NAD(+)] (Homo sapiens), P15428; AID 894, 2007; purified HPGD, NADH fluorescence kinetic, PGE2 substrate; hit rate 4.3% among 150,000; further: on the % scale 0 is the no-effect control and ±100 the full control effect
Target sequence (P15428 whole entry, looked up): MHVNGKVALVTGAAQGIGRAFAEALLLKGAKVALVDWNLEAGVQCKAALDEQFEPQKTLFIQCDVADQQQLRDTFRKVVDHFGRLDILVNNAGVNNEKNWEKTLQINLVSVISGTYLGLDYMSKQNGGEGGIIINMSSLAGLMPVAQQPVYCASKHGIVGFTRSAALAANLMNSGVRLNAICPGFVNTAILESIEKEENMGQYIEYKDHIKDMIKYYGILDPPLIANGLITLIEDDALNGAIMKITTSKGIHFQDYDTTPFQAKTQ
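NADH formation kinetics: reaction with 30 uM PGE2 and 1 mM NAD+ (final), 20 nM enzyme, Tris-HCl pH 8 with Tween 20, after 15 min compound preincubation at room temperature. Fluorescence change, last versus first of five reads.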
ALDH1A1 inh = qHTS Assay for Inhibitors of Aldehyde Dehydrogenase 1 (ALDH1A1); Aldehyde dehydrogenase 1A1 (Homo sapiens), P00352; hit rate 7.3% among 220,000; Potency, µM (top dose mostly 75.3 µM), for inactives: top-dose activity, negative = inhibition, usual class: inhibitors; AID 1030, 2008; Purified ALDH1A1, NADH fluorescence, propionaldehyde substrate;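 further: plate controls were no enzyme wells and a reference inhibitor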
Target sequence (P00352 whole entry, looked up): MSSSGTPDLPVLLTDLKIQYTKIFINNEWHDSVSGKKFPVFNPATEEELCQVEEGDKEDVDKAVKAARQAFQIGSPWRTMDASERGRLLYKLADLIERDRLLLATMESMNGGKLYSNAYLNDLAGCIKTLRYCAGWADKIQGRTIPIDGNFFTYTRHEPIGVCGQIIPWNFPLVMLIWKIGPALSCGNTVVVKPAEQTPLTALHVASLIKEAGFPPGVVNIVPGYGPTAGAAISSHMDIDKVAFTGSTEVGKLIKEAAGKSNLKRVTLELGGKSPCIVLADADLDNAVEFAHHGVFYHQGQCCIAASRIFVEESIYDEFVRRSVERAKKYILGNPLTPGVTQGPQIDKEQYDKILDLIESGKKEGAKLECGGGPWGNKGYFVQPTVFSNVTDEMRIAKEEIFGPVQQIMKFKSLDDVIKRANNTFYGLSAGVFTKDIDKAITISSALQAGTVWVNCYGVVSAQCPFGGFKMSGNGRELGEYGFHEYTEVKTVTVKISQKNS
* = called active by the depositor; ? = inconclusive; nt = not tested or not shown; ! = not active in a repeat; [ ] = remark or other dose. Unless noted, the call rests on the fitted dose curve; in most records, active means well fitted inhibition curve with a large enough effect (not every such curve was filed as active); inconclusive means small, poorly fitted or top-dose-only effect, or another doubt; inactive means no such curve, though single readings can be large or run the other way. Potency means the concentration at half of the fitted maximal effect.

SMILES | HTT cytoprotect | LMNA splice mod | HttQ103 aggreg | HPGD block | ALDH1A1 inh
Cc1cc(NC(=S)Nc2ccc(C)c(Cl)c2)n[nH]1 | -65% | nt | 5%[9.22 µM] | nt | 1.4µM*
CNC(=O)CSc1nnc(-c2ccncc2)n1Cc1ccccc1 | -3%[10 µM] | 10% | -8% | -5% | 2%
COc1cc2c(cc1OC)CN(c1nc(CN3CCCCC3)nc3sc4c(c13)CCCC4)CC2 | nt | ? | 28µM* | -8% | ?
COc1ccccc1NS(=O)(=O)c1cc(NC(=S)NCCN2CCOCC2)ccc1N1CCOCC1 | -42%[10 µM] | -10% | ? | 18µM* | 25µM*
Cc1occc1C(=O)N1CCN(C(c2ccccc2)c2ccccc2)CC1 | -17%[10 µM] | -20% | 20µM* | -22% | ?
CC1(C)Cc2c(sc3nnn(Cc4ccccc4)c(=O)c23)CO1 | -38%[10 µM] | ? | -1% | 32µM* | ?
CCN(CC)C(=O)c1ccccc1NC(=O)CN1C(=O)c2ccccc2C1=O | 9%[10 µM] | ? | 3%[9.22 µM] | nt | -1%
O=C(Nc1ccc(N2CCCC2)c(Cl)c1)c1ccccc1[N+](=O)[O-] | 20%[10 µM] | -8% | -5% | -24% | ?
COc1cccc(/C=N/n2nnc3c(cnn3-c3ccccc3)c2=O)c1 | -21% | -2% | 3% | ? | 0.89µM*
O=C(CCSc1ccccc1)Nc1nc2c(s1)COc1ccccc1-2 | 5%[10 µM] | 20% | -1% | -26% | 14µM*
Cc1ccc(S(=O)(=O)N2CCCC2C(=O)NCc2ccc3c(c2)OCO3)cc1 (stereo unspecified) | 10%[10 µM] | -10%[46 µM] | 8%[9.22 µM] | nt | 3%
CSc1nc(=S)c2[nH]c(=S)[nH]c2[nH]1 | 15%[10 µM] | nt | 3%[9.22 µM] | nt | 1.4µM*
Cc1ccc(NC(=O)CN2C(=O)CCc3cc(S(=O)(=O)N4CCOCC4)ccc32)c(C)c1 | nt | 13%[46 µM] | nt | nt | nt
COC(=O)c1ccccc1NC(=O)CSc1nnc(-c2ccncc2)o1 | -1%[10 µM] | ? | -7% | -21% | 18µM*
Cc1cc(/C=C/C(=O)O)c(C)n1-c1ccc(Cl)cc1 | -42% | -18%[46 µM] | 24% | nt | -8%
O=C(CSc1nnnn1-c1ccccc1)c1ccco1 | -8%[10 µM] | 4%[46 µM] | 2% | nt | ?
O=C1OCC(c2ccccc2)=C1c1ccc(S(=O)(=O)N2CCOCC2)s1 | -3% | 9% | 21% | ? | 20µM*
COC(=O)c1cc(C)nc(Sc2ccccc2N)n1 | -32%[10 µM] | nt | -32%[9.22 µM] | nt | 3.5µM*
O=C(NNC(=S)Nc1cccc(C(F)(F)F)c1)c1ccc(Cl)cc1Cl | 5%[10 µM] | ? | 11µM* | -15% | 20µM*
CCn1c(C)nc2cc(C(=O)NNS(=O)(=O)c3c(F)cc(F)c(Cl)c3F)ccc21 | -12% | -15%[46 µM] | 5% | nt | 3%
CO[C@@H]1COC(=O)CC=C[C@@H](C)[C@@H]2C=C[C@@H](O)[C@@H](COC(=O)C/C=C\[C@H]1C)O2 | -10%[10 µM] | nt | nt | nt | -6%[13.5 µM]
COC(=O)[C@@H](N)Cc1ccc(O)c(O)c1 | -144% | ? | 23% | -13% | 7%
COc1cccc(C(=O)/C=C/c2ccc(N3CCCCC3)c([N+](=O)[O-])c2)c1 | -13%[10 µM] | ? | 1% | -6% | 14µM*
CC(=O)CC1(O)C(=O)N(Cc2ccccc2)c2ccccc21 (stereo unspecified) | -12% | 10% | 8% | -4% | ?
COc1ccc(C2c3c(oc4ccc(F)cc4c3=O)C(=O)N2CCN2CCOCC2)cc1OC (stereo unspecified) | -7% | nt | nt | nt | nt
SMILES | HTT cytoprotect | LMNA splice mod | HttQ103 aggreg | HPGD block | ALDH1A1 inh
Cn1nnnc1SCc1csc(C2C(C#N)=C(N)OC3=C2C(=O)CCC3)c1 (stereo unspecified) | -8% | 5%[46 µM] | 9% | nt | ?
O=S(=O)(c1ccccc1)N1C2CCC1CC(O)(c1cccnc1)C2 (stereo unspecified) | -17%[10 µM] | 3% | 3% | -14% | 13µM*
CC(/C=C\C=C\c1ccccc1)=N\NC(=O)c1cncc(Br)c1 | -20% | -28%[46 µM] | -13% | nt | 22µM*
O=C1CC(Sc2nnc(-c3ccccc3O)o2)C(=O)N1c1ccccc1 (stereo unspecified) | -59% | 8% | ? | ? | 3.5µM*
O=c1c2ccccc2sn1-c1nccs1 | -8%[10 µM] | ? | 15% | nt | 13µM*
CN1/C(=C\C(=O)Nc2ccc(Br)cc2)C(C)(C)c2ccccc21 | -1%[10 µM] | ? | -11% | -6% | ?
C=C(C)C(=O)/C=C/CCC/C=C/C(=O)OCC | 28% | nt | nt | -6% | 25µM*
Cc1cc(C)c2cc(CN(CC3CCCO3)C(=S)NCc3ccco3)c(=O)[nH]c2c1 (stereo unspecified) | -2%[10 µM] | ? | -6%[9.22 µM] | nt | 16µM*
O=c1[nH]c2cc([N+](=O)[O-])c([N+](=O)[O-])cc2[nH]c1=O | 8% | ? | -11%[9.22 µM] | 32µM*! | 1%
CC(=O)[C@H]1[C@@H]2C(=O)N(c3cccc(Cl)c3)C(=O)[C@@H]2[C@H]2c3ccccc3C=CN21 | -24% | 11% | 6% | 35µM* | 7.9µM*
COc1cccc(-c2csc(N3CCN(C(=O)Nc4ccccc4Cl)CC3)n2)c1 | 15%[10 µM] | ? | 6%[9.22 µM] | nt | 22µM*
NC(Cc1ccccc1)=NCC(=O)O | -4%[10 µM] | nt | nt | -5% | -7%[13.5 µM]
CCN(Cc1ccncc1)Cc1nc(Cc2ccccc2Cl)no1 | -12% | -6%[46 µM] | 18µM* | nt | -1%
CN(C(=O)CSc1nc2ccc(NC(=O)COc3ccccc3Cl)cc2s1)c1ccccc1 | nt | 4%[46 µM] | nt | nt | nt
O=C(CSc1nc2ccccc2s1)N1CCOCC1 | 6%[10 µM] | -9% | -17% | -28% | ?
CCC(=O)Nc1nc(-c2ccc3c(c2)OCCO3)cs1 | -12%[10 µM] | ? | 10% | -5% | ?
COc1cc(C(=S)N2CCCCC2)ccc1O | 9%[10 µM] | 6% | -7% | -16% | ?
O=C(O)/C(=C\c1cccc([N+](=O)[O-])c1)c1ccc(S(=O)(=O)N2CCCCC2)s1 | -13%[10 µM] | nt | 8%[9.22 µM] | nt | 4µM*
CC(=O)Nc1ccc(C(=O)CSc2ncn(-c3ccccc3)n2)cc1 | -2% | 10% | -4% | 13µM* | ?
CO[C@@H]1COC(=O)C/C=C\[C@@H](C)COC(=O)[C@H](Cc2ccccc2)NC(=O)C/C=C\[C@H]1C | -8%[10 µM] | nt | nt | nt | ?
Cc1cc(NC(=O)CN2CCN(c3ccccc3F)CC2)nc2c1c(=O)oc1ccccc12 | -19% | nt | nt | nt | nt
Clc1cccc(CN2CCC(Cc3ccccc3)CC2)c1 | -86% | ? | ? | nt | 20µM*
NC[C@H](O)C1CCCCCCC1 | -27%[1.9 µM] | nt | nt | nt | nt
CSc1ccc(C(=O)C2CCCN(C(=O)c3cccnc3SC)C2)cc1 (stereo unspecified) | 18%[10 µM] | 27%[46 µM] | 0%[9.22 µM] | nt | -69%
Cc1nc(SCC(=O)N2CCN(c3ccccc3)CC2)c2oc3ccccc3c2n1 | -25%[0.074 µM] | ? | -17% | ? | 40µM*
O=C(CSc1nnnn1-c1ccccc1)CC(=O)Nc1ccc(Cl)cc1 | -26%[0.074 µM] | ? | -27% | -31% | 2.2µM*
